Outcome and AC50 data for four compounds are collected here from PubChem BioAssay (EPA / NIEHS).

“And” between values parts separate entries of the source, which are not always exact repeats. Identical values can stand only once. Some compounds were tested as several samples or in several runs, with calls that do not always agree. The source made the active and inactive calls. Rule for the calls: active = hit-call score of the fitted dose curve at least 0.9, where 1 is the maximum; inactive = score below 0.9.

A short description of one test: UKN2_HCS_IMR90_neural_migration: University of Konstanz (UKN) Leist Lab Neural Crest Cell Migration Assay in human induced IMR90 Pluripotent Stem Cells (UKN2) (AID 2284204). To be noted: actives raise or lower the signal. The method, boiled down: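 High-content imaging of calcein-AM and Hoechst stained cells quantifies migration into a stopper-defined gap after 24 h compound exposure. Neural crest cells from IMR90 iPSC migrated 24 h in EGF/FGF N2-S medium before dosing; DMSO baseline.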
As to `COP(=O)(OC)O/C(=C\Cl)c1cc(Cl)c(Cl)cc1Cl`, the call was inactive.

Turning to `O=C1C2(Cl)C3(Cl)C4(Cl)C(Cl)(Cl)C5(Cl)C3(Cl)C1(Cl)C5(Cl)C24Cl` (centres undefined), the concentration at half-maximal activity (AC50) was 2.17 µM (active).

For `C=C(C)C(=O)[O][Sn]([CH2]CCC)([CH2]CCC)[CH2]CCC`, the concentration at half-maximal activity (AC50) was 0.168 µM (active).

Regarding `CCOP(=S)(OCC)Oc1nc(Cl)c(Cl)cc1Cl`, the outcome was inactive.

The next test in a line: UKN4_HCS_LUHMES_neurite_outgrowth: University of Konstanz (UKN) Leist Lab Neurite Outgrowth Assay in human LUHMES cells (UKN4) (AID 2284206). Particulars: actives raise or lower the signal. Here is the method:
UKN4_HCS_LUHMES is a cell-based, multiplexed-readout assay screening for neurite outgrowth and cell viability that uses LUHMES, a human central nervous system cell line, with measurements taken at […] after chemical dosing in a microplate: 96-well plate. UKN4, also referred to as NeuriTox, is an assay that uses LUHMES neuronal precursors as a model of dopaminergic neuronal differentiation. Following a 2-day differentiation period, cells are exposed to chemicals for 24 hr and neurite area is evaluated as a marker of neurite outgrowth using high-content imaging of cells stained with calcein AM. Cell viability is assessed using stain Hoechst H-33342.UKN4_HCS_LUHMES_neurite_outgrowth is an assay component measured from the UKN4_HCS_LHUMES assay. It is designed to make measurements of neurite outgrowth, a form of morphology reporter, as detected with Fluorescence intensity signals by HCS Fluorescent Imaging.The assay endpoint UKN4_HCS_LUHMES_neurite_outgrowth was analyzed with bidirectional fitting relative to DMSO as the negative control and baseline of activity. Using a type of morphology reporter, gain or loss-of-signal activity can be used to understand developmental effects. To generalize the intended target to other relatable targets, this assay endpoint is annotated to the neurodevelopment intended target family, where the subfamily is neurite outgrowth.
Proliferating LUHMES cells are seeded in proliferation medium for 24 hours. Day 0: Medium is changed from proliferation medium to differentiation medium. Day 2: Cell number reaches about 30-40 Mio per T175 flask. Cells are trypsinized and replated onto 96-well plates (30000 cells/well in 90 ul) in differentiation medium without cAMP and GDNF. At about 30 min - 2 hours after seeding, when cells have attached, the compounds are added (10 ul of each dilution; total volume 100 ul). Day 3: 23.5 h after toxicant treatment, cells are live-stained with H-33342 and calcein-AM and incubated for 30 min. After 24 h of treatment (including staining), the cells are imaged using a high-content microscope (Cellomics).
`O=C1C2(Cl)C3(Cl)C4(Cl)C(Cl)(Cl)C5(Cl)C3(Cl)C1(Cl)C5(Cl)C24Cl` (centres undefined): the half-maximal activity concentration (AC50) is 3.44 µM (active).

As for `C=C(C)C(=O)[O][Sn]([CH2]CCC)([CH2]CCC)[CH2]CCC`, the AC50 is 0.0977 µM (active).

On to `CCOP(=S)(OCC)Oc1nc(Cl)c(Cl)cc1Cl`, for which the AC50 is 218 µM (active).

The next test can be described thus: CCTE_Mundy_HCI_Cortical_Synap_Neur_Matur_NeuriteSpotCountPerNeuriteLength: CCTE's Synaptogenesis and Neurite Maturation Assay in rat cortical cells for Neurite Spot Count per Neurite Length, Mundy Lab (AID 2284210).
Settings: not given
The method, boiled down: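 Synaptophysin spots per unit neurite length, measured by automated imaging of MAP2/synaptophysin/Hoechst-stained neurons. Cultures from rat cortex received chemical at DIV 7 with media change through DIV 12; glial growth arrested by AraC at DIV 5; DMSO baseline.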
With `COP(=O)(OC)O/C(=C\Cl)c1cc(Cl)c(Cl)cc1Cl`, the compound was called inactive.

Turning to `O=C1C2(Cl)C3(Cl)C4(Cl)C(Cl)(Cl)C5(Cl)C3(Cl)C1(Cl)C5(Cl)C24Cl` (centres undefined), the compound was called inactive.

For `C=C(C)C(=O)[O][Sn]([CH2]CCC)([CH2]CCC)[CH2]CCC`, the concentration at half-maximal activity (AC50) was 0.0607 µM (active).

With `CCOP(=S)(OCC)Oc1nc(Cl)c(Cl)cc1Cl`, the half-maximal activity concentration (AC50) is 50 µM (active) and the result was inactive.

The next test can be described thus: CCTE_Mundy_HCI_Cortical_Synap_Neur_Matur_BPCount: CCTE's Synaptogenesis and Neurite Maturation Assay in rat cortical cells for Branch Point Count, Mundy Lab (AID 2284211).
Settings: not given
Put shortly: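 HCI read-out of branch points from MAP2/synaptophysin/Hoechst immunofluorescence; rat cortical cultures, AraC DIV 5, dosing DIV 7, fixed DIV 12; fit in positive direction vs DMSO baseline.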
Take `COP(=O)(OC)O/C(=C\Cl)c1cc(Cl)c(Cl)cc1Cl`: the compound was called inactive.

Consider `O=C1C2(Cl)C3(Cl)C4(Cl)C(Cl)(Cl)C5(Cl)C3(Cl)C1(Cl)C5(Cl)C24Cl` (centres undefined), for which the AC50 was 22.7 µM (active).

Take `C=C(C)C(=O)[O][Sn]([CH2]CCC)([CH2]CCC)[CH2]CCC`: the half-maximal activity concentration (AC50) was 0.0799 µM (active).

In the case of `CCOP(=S)(OCC)Oc1nc(Cl)c(Cl)cc1Cl`, the half-maximal activity concentration (AC50) is 26.7 µM (active).

A further test in a line: CCTE_Mundy_HCI_Cortical_NOG_NeuriteCount: CCTE's Neurite Outgrowth Assay in rat cortical cells for Neurite Count, Mundy Lab (AID 2284212).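 Note: cells fixed about two days after chemical exposure began.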
Settings: not given
Put shortly: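 Rat cortical primary cells; compound added 2 h post-plating, 1/10 dilution of working solution. Anti-betaIII-tubulin/AF488 ICC; ArrayScan neurite count vs DMSO.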
For the compound `COP(=O)(OC)O/C(=C\Cl)c1cc(Cl)c(Cl)cc1Cl`, the AC50 is 34 µM (active) and 32.9 µM (active).

On to `O=C1C2(Cl)C3(Cl)C4(Cl)C(Cl)(Cl)C5(Cl)C3(Cl)C1(Cl)C5(Cl)C24Cl` (centres undefined), for which the concentration at half-maximal activity (AC50) was 22.7 µM (active).

As to `C=C(C)C(=O)[O][Sn]([CH2]CCC)([CH2]CCC)[CH2]CCC`, the AC50 was 0.123 µM (active).

Take `CCOP(=S)(OCC)Oc1nc(Cl)c(Cl)cc1Cl`: the AC50 is 32.4 µM (active).

A further test in a line: CCTE_Mundy_HCI_Cortical_NOG_NeuriteLength: CCTE's Neurite Outgrowth Assay in rat cortical cells for Neurite Length, Mundy Lab (AID 2284213).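 Note: neurites imaged about 48 to 50 h after chemical exposure began.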
Settings: not given
Put shortly: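 First, rat primary cortical cells were plated and, 2 h later, given test chemical as a 1/10 dilution. Finally, βIII-tubulin immunostaining enabled automated imaging of neurite length.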
As for `COP(=O)(OC)O/C(=C\Cl)c1cc(Cl)c(Cl)cc1Cl`, the half-maximal activity concentration (AC50) was 32.5 µM (active) and 31.3 µM (active).

Take `O=C1C2(Cl)C3(Cl)C4(Cl)C(Cl)(Cl)C5(Cl)C3(Cl)C1(Cl)C5(Cl)C24Cl` (centres undefined): the AC50 was 16.7 µM (active).

For the compound `C=C(C)C(=O)[O][Sn]([CH2]CCC)([CH2]CCC)[CH2]CCC`, the concentration at half-maximal activity (AC50) is 0.0893 µM (active).

As to `CCOP(=S)(OCC)Oc1nc(Cl)c(Cl)cc1Cl`, the AC50 was 32 µM (active) and 33.4 µM (active).
